Experimental data reported in PubChem BioAssay AID1053180 (Broad Institute, 2014).
Where “and” joins values, the source holds several entries; their conditions need not be identical. Equal entries are not always repeated. Out of some 9,600 compounds screened, about 20 (0.2%) were called active.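 The calls were made as follows: active = highest normalized replicate activity of 15 or more, or at least half the replicates reach 15 or more; inactive = neither condition met.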 For the sample, actives were picked, then their nearest neighbours and some compounds at random. Where a structure was tested more than once in an assay, its records may differ in their call.

test: Pax4 mRNA upregulation in alpha cells – RT-PCR, mouse alpha TC1 cells, single point, primary screen (AID 1053180); settings: Pax4 mRNA qPCR, 6 days, at 10 µM, stronger effect = higher value, 100% = Pax4 plasmid added at qPCR;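 also: Pax4 Ct normalized to GAPDH with activation seen as lower delta delta Ct; plate controls were plate neutral control wells for no effect and Pax4 plasmid positive control for full effect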

| Structure (SMILES) | activation |
| --- | --- |
| C[C@H]1CNC(=O)[C@@H](Cc2ccc(C(F)(F)F)cc2)CCn2nncc2COC1 | 7.98% (active) |
| CN(C)C(=O)c1cccc(-c2ccc(C3[C@@H]4CN(Cc5cocn5)C[C@H]3N4)cc2)c1 (stereo not given in full) | 0.001% (inactive) |
| COc1ccc(CN(C)C[C@@H]2Oc3ccc(NC(=O)Nc4ccc5c(c4)OCO5)cc3CC(=O)N([C@@H](C)CO)C[C@@H]2C)cc1 | 0.002% (inactive) |
| C[C@H](CO)N1C[C@H](C)[C@@H](CN(C)Cc2ccc(Oc3ccccc3)cc2)Oc2c(NC(=O)CCC(F)(F)F)cccc2C1=O | 0.039% (inactive) |
| N#C[C@@H]1N[C@@H](CO)[C@@H]1c1ccc(C#CC2CCCCC2)cc1 | 0.001% (inactive) |
| COc1ccc2c3c(n(C)c2c1)[C@@H](CO)N(C)CC31CCN(C(=O)c2ccc3c(c2)OCO3)CC1 | 0.0125% (inactive) |
| CO[C@H](CN(C)Cc1cc(F)ccc1F)[C@@H](C)CN(C(=O)Nc1ccc(C(F)(F)F)cc1)[C@H](C)CO | 0.0245% (inactive) |
| COc1ccc(S(=O)(=O)Nc2ccc3c(c2)C(=O)N([C@@H](C)CO)C[C@H](C)[C@H](CN(C)S(=O)(=O)c2ccc(Cl)cc2)OCCCC[C@H](C)O3)cc1 | 0.0535% (inactive) |
| C(=C\c1ccc(C2[C@@H]3CN(Cc4nccs4)C[C@H]2N3)cc1)/c1ccccc1 (stereo not given in full) | 0.714% (inactive) and 0.0635% (inactive) |
| C/C=C/c1ccc(C2[C@@H]3CN(C(=O)Nc4ccc(C(F)(F)F)cc4)C[C@H]2N3)cc1 (stereo not given in full) | 32.9% (active) and 0.0565% (inactive) |
| CO[C@@H]1CC[C@H]2CCOc3c(C#N)cccc3C(=O)N(C)CCCC(=O)N(C)C[C@H]1O2 | 0.001% (inactive) |
| COc1ccc2c3c([nH]c2c1)[C@@H](CO)NCC31CN(Cc2cc(F)ccc2F)C1 | 0.0025% (inactive) |
| Cc1nn(C)cc1NC(=O)C[C@@H]1CC[C@@H]2[C@@H](COc3ccc(NC(=O)c4cccc(F)c4)cc3C(=O)N2C)O1 | 0.0025% (inactive) |
| Cc1noc(C)c1S(=O)(=O)Nc1ccc2c(c1)C(=O)N([C@H](C)CO)C[C@H](C)[C@H](CN(C)Cc1ccc(C(=O)O)cc1)OCCCC[C@H](C)O2 | -0.0005% (inactive) |
| Fc1ccccc1-c1ccc(C2[C@@H]3CN(Cc4ccccn4)C[C@H]2N3)cc1 (stereo not given in full) | 0.412% (inactive) and 0.0165% (inactive) |
| C[C@@H]1CN([C@@H](C)CO)C(=O)Cc2cc(NC(=O)C3CCCCC3)ccc2O[C@@H]1CN(C)Cc1ccc(Cl)c(Cl)c1 | 46.5% (active) |
| CNC[C@H]1Oc2cc(C#Cc3ccccc3OC)ccc2S(=O)(=O)N([C@H](C)CO)C[C@@H]1C | 0.402% (inactive) |
| COc1cccc(-c2cccc(-c3nc(C(=O)O)cc4c3[C@H](CCO)N(S(=O)C(C)(C)C)C4)c2)c1 (stereo not given in full) | 0.001% (inactive) |
| O=C(C[C@H]1CC[C@@H]2[C@H](COC[C@H](O)CN2Cc2nccs2)O1)N1CCC(Cc2ccccc2)CC1 | 0.0115% (inactive) |
| O=C(NCc1ccccc1)[C@H]1[C@H](CO)[C@H]2Cn3c(cccc3=O)[C@@H]1N2C(=O)Cc1ccccn1 | 0% (inactive) |

| Structure (SMILES) | activation |
| --- | --- |
| O=C(Nc1ccc(F)cc1)N1C[C@@H]2N[C@H](C1)C2c1ccc(/C=C/c2ccccc2)cc1 (stereo not given in full) | 1.76% (inactive) |
| C[C@@H]1CCCCO[C@H](CN(C)Cc2ccncc2)[C@H](C)CN([C@@H](C)CO)C(=O)c2cc(NC(=O)Cc3ccccc3)ccc2O1 | -0.0005% (inactive) |
| CO[C@@H](CN(C)Cc1cc(F)ccc1F)[C@H](C)CN(C(=O)Nc1ccc(C(F)(F)F)cc1)[C@H](C)CO | 0.0205% (inactive) |
| COc1cccc(CN2C[C@@H]3N[C@H](C2)C3c2ccc(-c3ccccc3C)cc2)c1 (stereo not given in full) | 0.0245% (inactive) and 0.039% (inactive) |
| COc1ccc(NC(=O)N[C@H]2CC[C@@H](CCNC(=O)CN3CCOCC3)O[C@H]2CO)cc1 | 0.002% (inactive) |
| N#Cc1ccc(-c2ccc([C@@H]3[C@@H]4CN(Cc5cocn5)C[C@H]3N4)cc2)cc1 | 0.128% (inactive) |
| CC(C)[C@H]1COCn2nncc2CC[C@H](C)C(=O)N1 | 0.0005% (inactive) |
| O=C1CNC[C@@H]2[C@H](c3ccc(-c4ccccc4F)cc3)[C@@H](CO)N12 | 0% (inactive) |
| COCC(=O)Nc1ccc2c(c1)OC[C@H](C)N(C)C[C@H](C)[C@H](OC)CN(C)C2=O | 0% (inactive) |
| COc1ccccc1NC(=O)N1C[C@@H]2N[C@H](C1)C2c1ccc(-c2cccc(C#N)c2)cc1 (stereo not given in full) | 0.02% (inactive) and 0.24% (inactive) |
| CN(C)CC(=O)N1[C@H](CO)[C@@H](c2ccc(C#CC3CCCCC3)cc2)[C@@H]1C#N | 0.005% (inactive) |
| C[C@@H]1CN([C@@H](C)CO)C(=O)c2c(c3ccccc3n2C)-c2ccccc2CO[C@H]1CN(C)C(=O)[C@H](Cc1ccccc1)N(C)C | 0.0095% (inactive) |
| N#Cc1cccc(-c2ccc(C3[C@@H]4CN(C(=O)Nc5ccc(C(F)(F)F)cc5)C[C@H]3N4)cc2)c1 (stereo not given in full) | 8.39% (active) and 0.03% (inactive) |
| Cc1ccc(S(=O)(=O)N2C[C@H]3[C@@H](c4ccccc42)[C@@H](CO)N3Cc2cccnc2)cc1 | 0.002% (inactive) |
| O=C(Nc1ccc2c(c1)[C@@H]1C[C@@H](CC(=O)N3CCCCC3)O[C@H](CO)[C@@H]1O2)NC1CCCCC1 | 0.012% (inactive) |
| COc1ccccc1-c1ccc([C@H]2[C@@H](CO)N[C@@H]2CNC(=O)C2CC2)cc1 | 0.001% (inactive) |
| COc1cccc(-c2ccc(C3[C@@H]4CN(Cc5ccccn5)C[C@H]3N4)cc2)c1 (stereo not given in full) | 0.0705% (inactive) and 213% (active) |
| Cc1ccc(S(=O)(=O)N(C)C[C@@H]2OCCCC[C@@H](C)Oc3ccc(NC(=O)c4ccncc4)cc3C(=O)N([C@@H](C)CO)C[C@H]2C)cc1 | 0% (inactive) |
| C[C@@H]1CN([C@@H](C)CO)C(=O)c2ccccc2-c2ccccc2CO[C@@H]1CN(C)C(=O)NC1CCCCC1 | -0.0015% (inactive) |
| COCC#Cc1ccc([C@H]2[C@@H](CO)N3CCCCN(C(=O)NC4CCCC4)C[C@H]23)cc1 | 0.001% (inactive) |

| Structure (SMILES) | activation |
| --- | --- |
| CN(C)C(=O)c1ccc(-c2ccc([C@H]3[C@H](C#N)N(C(=O)C4CC4)[C@H]3CO)cc2)cc1 | 0.0005% (inactive) |
| C[C@H](CO)N1C[C@H](C)[C@@H](CN(C)C(=O)c2ccc3ccn(C)c3c2)OCc2cnnn2CCCC1=O | 0.0015% (inactive) |
| O=C1Nc2ccccc2OCc2cn(nn2)CC[C@H]1Cc1ccc(-c2ccccc2)cc1 | 0.059% (inactive) |
| CN(C)C(=O)c1cccc(-c2ccc(C3[C@@H]4CN(Cc5ccccc5F)C[C@H]3N4)cc2)c1 (stereo not given in full) | 1.26% (inactive) and 21.9% (active) |
| Cc1cccc(-c2ccc(C3[C@@H]4CN(Cc5cccc(F)c5)C[C@H]3N4)cc2)c1 (stereo not given in full) | 50.5% (active) and 0.557% (inactive) |
| C[C@H]1CN([C@@H](C)CO)C(=O)Cc2cc(NS(=O)(=O)c3ccc(Cl)cc3)ccc2O[C@H]1CN(C)C(=O)Nc1ccc(C(F)(F)F)cc1 | -0.003% (inactive) |
| O=C(Nc1ccc(F)cc1)N1[C@@H]2CNc3ccccc3[C@@H]2[C@@H]1CO | 0.0065% (inactive) |
| COc1ccccc1NC(=O)N1CC(=O)N2[C@H](CO)[C@@H](c3ccc(C#CC(C)C)cc3)[C@@H]2C1 | 0.007% (inactive) |
| O=C(c1ccccc1)N1CC(=O)N2[C@H](CO)[C@H](c3ccc(-c4ccccc4)cc3)[C@@H]2C1 | 0.0005% (inactive) |
| C/C=C/c1ccc([C@@H]2[C@H](CO)N3CCCCN(S(=O)(=O)c4ccc(OC)cc4)C[C@@H]23)cc1 | 0.0005% (inactive) |
| Cc1cccc(-c2ccc(C3[C@@H]4CN(C(=O)Nc5ccc(F)cc5)C[C@H]3N4)cc2)c1 (stereo not given in full) | 0.272% (inactive) |
| COc1ccc2c3c([nH]c2c1)[C@H](CO)N(C(=O)Nc1ccc(F)cc1)CC31CN(S(=O)(=O)c2ccc(C)cc2)C1 | 0.006% (inactive) |
| Cc1ccccc1-c1ccc(C2[C@@H]3CN(Cc4ccc5c(c4)OCO5)C[C@H]2N3)cc1 (stereo not given in full) | 0.039% (inactive) and 0.046% (inactive) |
| O=C(NC1CCCC1)N[C@H]1C=C[C@H](CC(=O)N2CCOCC2)O[C@H]1CO | 0.0045% (inactive) |
| COc1ccc2c3c(n(C)c2c1)[C@H](CO)N(C)CC31CN(S(=O)(=O)c2cccs2)C1 | 0.001% (inactive) |
| O=C(c1ccccn1)N1CC[C@@H]2[C@@H](CO)Nc3ccc(C#Cc4cccnc4)cc3[C@@H]21 | 0.001% (inactive) |
| CO[C@@H]1CN(C)C(=O)c2ccc(NC(=O)Nc3cc(F)ccc3F)cc2OC[C@H](C)N(C(=O)c2ccccn2)C[C@@H]1C | 0.0015% (inactive) |
| CNC[C@@H]1Oc2cc(C#Cc3ccccc3OC)ccc2S(=O)(=O)N([C@H](C)CO)C[C@H]1C | 10.4% (active) |
| CN1c2ccc(-c3ccccc3)cc2[C@@H]2[C@@H](CCN2C(=O)NC2CCCCC2)[C@H]1CO | 0.001% (inactive) |
| N#C[C@@H]1[C@H](c2ccccc2C2=CCCCC2)[C@H](CO)N1C(=O)CN1CCOCC1 | 0% (inactive) |
